Laboratory results taken from ChEMBL document CHEMBL3988442, “University of Dundee, Small-Polar-MMV Screening Library” (2021).
Screen size: about 66,000 compounds; about 960 (1.5%) showed an effect of 50% or more. The list comes from a sample in which strong results are over-represented; it also holds similar structures and randomly drawn compounds.

System: Trypanosoma brucei
Assay: Trypanosoma brucei 72 hour study
Format: functional, organism-based
Parameters: scale not given: in the data most compounds retested in dose-response had high values

## Cc1cccc(CNCC2COC3(CCCC3)O2)c1C (stereo unspecified)
30 µM, 30.03 µM
  Percent Effect: -15.5%

## COCC1CC2(CCN(Cc3cccc(C#N)c3)CC2)CN1C(C)C.O=C(O)C(F)(F)F.O=C(O)C(F)(F)F (stereo unspecified)
30 µM, 30.03 µM
  Percent Effect: -12.65%

## CCSc1cncc(N2CCC(C(=O)Nc3ccccn3)CC2)n1
30.3 µM, […]
  Percent Effect: 12.36%

## O=C(c1cc[nH]n1)N1CCCC(c2cc(C(F)(F)F)[nH]n2)C1 (stereo unspecified)
30.3 µM, […]
  Percent Effect: 17.05%

## Cc1cccc(CNCC2COC3(CCCCC3)O2)c1C (stereo unspecified)
30 µM, 30.03 µM
  Percent Effect: -30.8%

## CCC1(O)CCCN(c2nc(-c3ccccn3)nc3c2c(C)nn3C)C1 (stereo unspecified)
30 µM, 30.03 µM
  Percent Effect: 51.81%

## COc1cccc(N2CCN(CC(O)c3cc(C)sc3C)CC2)c1 (stereo unspecified)
30.3 µM, […]
  Percent Effect: 80.96%

## COc1cccc(-c2nc(C)c(C(=O)NCCC(=O)O)s2)c1
30 µM, 30.03 µM
  Percent Effect: -31.35%

## Cc1cc(N(C)CCN(C)C)n2nc(C)cc2n1
30 µM, 30.03 µM
  Percent Effect: -1.745%

## CC(C)CCNc1nc(C(=O)NC2CC2)cs1
30 µM, 30.03 µM
  Percent Effect: -29.09%

## Fc1ccc(CN2CCC3(CCCN(c4nncs4)C3)C2)cc1.O=C(O)C(F)(F)F (stereo unspecified)
30.3 µM, […]
  Percent Effect: -195.3%

## Cc1cccnc1NCCNC(=O)c1cnc(-c2cccs2)nc1O
30 µM, 30.03 µM
  Percent Effect: -4.334%

## Cn1ccnc1-c1ccc(NCCC2COc3ccccc3O2)nn1 (stereo unspecified)
30 µM, 30.03 µM
  Percent Effect: -17.77%

## CC(=O)Nc1ccc(CCC2(NC(=O)C3CC3)CCCCC2)cn1
30.3 µM, […]
  Percent Effect: 1.37%

## O=C(NCc1ccc2c(c1)OCO2)c1ccc(N2CCCCCC2)nc1
30 µM, 30.03 µM
  Percent Effect: -3.476%

## CN1CCN(c2nc(-c3cnn(C)c3)cs2)CC1
30 µM, 30.03 µM
  Percent Effect: -14.69%

## CN1CC(C(=O)NCCc2ccn(-c3ccc(F)cc3)n2)CC1=O (stereo unspecified)
30.3 µM, […]
  Percent Effect: -29.7%

## Cc1cc(N2CCN(C(=O)[C@@H]3C[C@@H]4C=C[C@H]3C4)CC2)nc2ccccc12
30.3 µM, […]
  Percent Effect: 18.47%

## CN(Cc1cccnc1)C1CC2(CCN(c3ccccn3)CC2)C1.O=C(O)C(F)(F)F.O=C(O)C(F)(F)F.O=C(O)C(F)(F)F
30 µM, 30.03 µM
  Percent Effect: 54.5%

## O=C(CCc1cccs1)N1CCc2[nH]nc(COc3ccccc3)c2C1
30 µM, 30.03 µM
  Percent Effect: 68.24%

## Cc1nc(NCc2cccnc2)cc(C2COCCN2)n1 (stereo unspecified)
30.3 µM, […]
  Percent Effect: -2.285%

## CC(C)CNC(=O)[C@H]1CCS(=O)(=O)[C@@H]2CN(CC(C)C)C[C@H]12.O=C(O)C(F)(F)F
30.3 µM, […]
  Percent Effect: -19.44%

## COc1ccc(CN2CCc3nc4ccsc4c(=O)n3CC2)c(C)c1C
30.3 µM, […]
  Percent Effect: 7.671%

## Cc1csc2nc3n(c(=O)c12)CCN(Cc1ccccn1)CC3.Cl
30.3 µM, […]
  Percent Effect: -40.83%

## c1coc(-c2nc3c(c(NCc4n[nH]c5c4CCC5)n2)CCNCC3)c1
30 µM, 30.03 µM
  Percent Effect: -54.29%

## Cc1ncccc1OC1(C(=O)NCCNc2ccccc2)CCNCC1
30.3 µM, […]
  Percent Effect: 0.199%

## Cc1nccc(NCc2cncc3c2CCN(CC2CCOC2)C3)n1.Cl.Cl (stereo unspecified)
30.3 µM, […]
  Percent Effect: -74.45%

## O=C(Nc1cccc(CN2CCOC2=O)c1)N1CCSCC1
30 µM, 30.03 µM
  Percent Effect: 53.61%

## Cc1noc(CNC(=O)NCCOc2ccc(Cl)cc2)n1
30 µM, 30.03 µM
  Percent Effect: -8.016%

## COc1ccccc1CCN1CCCC(CN(C)Cc2c[nH]c(C)n2)C1 (stereo unspecified)
30 µM, 30.03 µM
  Percent Effect: 9.173%

## Cc1cnc(CN(Cc2ccc(Cl)s2)C2CCN(C)C2)o1 (stereo unspecified)
30 µM, 30.03 µM
  Percent Effect: -5.686%

## Cc1cc(CN2CCC(CNS(=O)(=O)c3ccc(C)s3)CC2)c(C)o1
30.3 µM, […]
  Percent Effect: -7.383%

## CC(C)Nc1cc(-c2c[nH]nc2C2CCN(C(=O)C3CC3)C2)ccn1 (stereo unspecified)
30.3 µM, […]
  Percent Effect: 99.82%

## COCc1cc(CNC(=O)c2cc(NC(C)=O)ccc2Cl)n[nH]1
30 µM, 30.03 µM
  Percent Effect: -15.93%

## COc1cc(CN[C@@H]2COC[C@H]2Cc2cc(C)no2)cc(OC)c1.O=C(O)CC(O)(CC(=O)O)C(=O)O
30.3 µM, […]
  Percent Effect: 16.22%

## Cc1cnn(CCC(=O)N2CCN(C(=O)C(C)C)[C@@H]3CS(=O)(=O)C[C@@H]32)c1
30 µM, 30.03 µM
  Percent Effect: 31%

## CN(Cc1ccco1)Cc1cncc2c1CCN(c1ncccn1)C2.Cl.Cl
30 µM, 30.03 µM
  Percent Effect: 54.64%

## O=C(c1ccc(-c2cc[nH]n2)cc1)N1CC[C@H](CO)[C@H](O)C1
30 µM, 30.03 µM
  Percent Effect: 0.05802%

## CCN1CCC(NC(=O)c2ccc(F)cc2I)CC1
30 µM, 30.03 µM
  Percent Effect: 29.33%

## O=C(NCc1ccccc1-n1cccn1)C1CC2(CCNCC2)CN1 (stereo unspecified)
30 µM, 30.03 µM
  Percent Effect: 40.65%

## Cc1ccc(O[C@@H]2C[C@H]3CN(C(=O)c4cccnc4)CCN3C2)cc1.O=C(O)C(F)(F)F.O=C(O)C(F)(F)F
30 µM, 30.03 µM
  Percent Effect: 12.8%

## Cc1cncc(C(=O)N2C[C@H]3CCC[C@@]3(COc3ccccn3)C2)c1.O=C(O)C(F)(F)F.O=C(O)C(F)(F)F
30 µM, 30.03 µM
  Percent Effect: 53.76%

## CN1C(=O)CC[C@@H]2[C@H]1CCN2S(=O)(=O)Cc1ccccc1
30 µM, 30.03 µM
  Percent Effect: -49.38%

## Cc1nc(-c2ccccc2)sc1C(=O)N(C1CC1)C1CC(=O)NC1=O (stereo unspecified)
30 µM, 30.03 µM
  Percent Effect: 37.33%

## CSCC[C@@H](CO)Nc1ccc(-c2nc(-c3ccccc3F)no2)cn1
30.3 µM, […]
  Percent Effect: -25.91%

## COc1ccc(C2Nc3cc(Cl)ccc3C3=NCCN32)cc1O (stereo unspecified)
30.3 µM, […]
  Percent Effect: 12.75%
